PubChem BioAssay AID651702 (NMMLSC, 2012)
About 2,400 (0.67%) of roughly 360,000 compounds were called active. Shown is part of a subset that was picked to be rich in actives. A number with no mark means an inactive call.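 Rule for the calls: active = inhibition above about 55% (limit read from the data); inconclusive = no clear call, values can overlap the other calls; inactive = the rest.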

Experiment: LAMP-1 surface exposure blockers, TALL-104 cells – cell-based, flow cytometry, MLPCN library, primary screen (AID 651702)
Settings: TALL-104 LAMP-1 surface exposure, at 10 µM, active compounds read high, cells stimulated with thapsigargin and PMA

Question: With COc1ccc(/C=C/c2nnc(NC(=O)C(C)C)s2)cc1 as the molecule, how does the inhibition read?
Answer: Its inhibition is 2%.

Question: Which inhibition does the source give for O=C(NC(=O)c1ccccc1N1CCCCC1)Nc1ccc(Br)cc1 here?
Answer: The inhibition was 84.6% (active).

Question: With COc1ccc(Br)cc1CN(C)CC(=O)Nc1cc([N+](=O)[O-])ccc1OC as the molecule, how does the inhibition read?
Answer: The inhibition was 0.6%.

Question: Which inhibition does the source give for CC(C)CCN1NC2(CCC(C)CC2)NC1=S (stereo not drawn) here?
Answer: The inhibition was -6.9%.

Question: Which inhibition does the source give for Cc1cc(SCC(=O)c2ccccc2)nc(SCC(=O)c2ccccc2)n1 here?
Answer: Its inhibition is 78.5% (active).

Question: Which inhibition does the source give for CCOc1cc(/C=C(\C#N)c2nc(-c3cccs3)c(NC(C)=O)s2)ccc1O here?
Answer: The inhibition was 69.2% (active).

Question: With Cc1cc(C)n(CCNC(=O)CC2C(=O)NCCN2Cc2ccc(C)o2)n1 (stereo not drawn) as the molecule, how does the inhibition read?
Answer: Its inhibition is -10.6%.

Question: With CCOC(=O)CCCNC(=O)CN1C(=O)NC(CCc2ccccc2)C1=O (stereo not drawn) as the molecule, how does the inhibition read?
Answer: The inhibition was -0.3%.

Question: For CC1C(=O)Nc2ccccc2N1C(=O)c1ccc(F)cc1F (stereo not drawn), which inhibition is on record?
Answer: Its inhibition is -3.6%.

Question: Which inhibition does the source give for CC(=O)Nc1ccc(-c2csc(NC(=O)Nc3ccccc3)n2)cc1 here?
Answer: The inhibition was 104% (active).

Question: Which inhibition does the source give for Cc1ccc(S(=O)(=O)N2CCN(C(=O)c3cc(S(=O)(=O)N4CCOCC4)ccc3F)CC2)cc1 here?
Answer: Its inhibition is -3%.

Question: For O=S(=O)(Nc1ccc(OC(F)(F)F)cc1)c1cccc2nonc12, which inhibition is on record?
Answer: Its inhibition is -6.5%.

Question: For Cc1ccccc1CSc1nnc(CCCCCNC(=O)OC(C)(C)C)o1, which inhibition is on record?
Answer: Its inhibition is -4.6%.

Question: For CCOc1ccc(CCNC(=O)C2CCN(c3ccc(N4CCOCC4)nn3)CC2)cc1OCC, which inhibition is on record?
Answer: Its inhibition is -0.7%.

Question: With COc1cc(NC(=O)C2CC(c3ccccc3O)=NO2)c(OC)cc1Cl (stereo not drawn) as the molecule, how does the inhibition read?
Answer: The inhibition was -9.5%.

Question: For Cc1ccccc1NC(=S)N(CCCN1CCOCC1)Cc1cccs1, which inhibition is on record?
Answer: Its inhibition is 5.8%.

Question: Which inhibition does the source give for COc1ccc(NS(=O)(=O)c2cc(NC(=O)CC(=O)c3ccc([N+](=O)[O-])cc3)ccc2C)cc1 here?
Answer: The inhibition was -16.7%.

Question: With CCCCN1CC(COCc2ccccc2)OCCS1(=O)=O (stereo not drawn) as the molecule, how does the inhibition read?
Answer: The inhibition was -5.6%.

Question: Which inhibition does the source give for Cc1ccc(S(=O)(=O)N2CCC(=O)N([C@H](COCc3ccccc3)C(C)C)CC2)cc1 here?
Answer: Its inhibition is -7.5%.

Question: For COc1ccc(CC(N)c2csc(NC(=O)Nc3ccc(C(C)C)cc3)n2)cc1 (stereo not drawn), which inhibition is on record?
Answer: Its inhibition is 67.4% (active).

Question: For COc1cc(OC)c2c(-c3cccc(-c4cccc(N)c4)c3)cc(=O)oc2c1, which inhibition is on record?
Answer: The inhibition was 4.4%.

Question: Which inhibition does the source give for O=C(O[C@@H]1[C@H](Cc2ccccc2)NS(=O)(=O)[C@H]2C[C@@H]3C=C[C@]12O3)c1ccccc1Br here?
Answer: Its inhibition is -3.7%.

Question: With COc1ccc(C)cc1Nc1n[n+](-c2ccccc2)c(-c2cccc(Cl)c2Cl)s1 as the molecule, how does the inhibition read?
Answer: Its inhibition is 93.6% (active).

Question: Which inhibition does the source give for CCOC(=O)C1(CCOc2ccccc2)CCN(C(=O)c2cncs2)CC1 here?
Answer: Its inhibition is -0.8%.

Question: For CCCCCCCCN1C(=O)[C@H](CC(=O)NCc2cccc3ccccc23)C[C@@]2(C(=O)OC)CCCCC=C12, which inhibition is on record?
Answer: The inhibition was 5.4%.

Question: Which inhibition does the source give for COc1cc(OC)cc(-c2c(-c3ccc(F)cc3)c3cc(-c4ccc5cc[nH]c5c4)ccc3n2C)c1 here?
Answer: Its inhibition is -0.5%.

Question: For O=C(Cc1coc2ccc3ccccc3c12)NCc1cccs1, which inhibition is on record?
Answer: The inhibition was -2.5%.

Question: With Cc1ccc2oc(C(=O)N3CCN(C)C[C@@H]3C(C)C)c(C)c2c1 as the molecule, how does the inhibition read?
Answer: Its inhibition is 1.3%.

Question: For Nc1nnc(SCC(=O)OCc2ccc(Cl)c(Cl)c2)s1, which inhibition is on record?
Answer: Its inhibition is -1.6%.

Question: Which inhibition does the source give for O=C(NCCN1CCOCC1)c1cccc(S(=O)(=O)Nc2ccc(F)cc2)c1 here?
Answer: Its inhibition is -1.1%.

Question: Which inhibition does the source give for CC(C)(C)c1ccc(C(=O)N2CCN(CCNC(=O)C(=O)Nc3ccc(F)cc3)CC2)cc1 here?
Answer: Its inhibition is -0.5%.

Question: For CCCCNC(=O)C(C)N(CCN(C)C)C(=O)CCCCCN1C(=O)NC(c2ccc(Cl)cc2)C(C(=O)OCc2ccccc2)=C1C (stereo not drawn), which inhibition is on record?
Answer: The inhibition was 61.8% (active).

Question: Which inhibition does the source give for CC(=O)C[C@H](O)CC(=O)[C@@H]1OC(=O)[C@@H](C)C/C=C\Cc2ccccc21 here?
Answer: Its inhibition is -0.2%.

Question: For CCOc1ccc(S(=O)(=O)N2CCN=C2Cc2ccccc2)cc1C, which inhibition is on record?
Answer: The inhibition was 1.2%.

Question: With COc1cccc(NC(=O)C2c3cc(OC)c(OC)cc3C(=O)N(C)C2c2cccnc2)c1 (stereo not drawn) as the molecule, how does the inhibition read?
Answer: The inhibition was 1.8%.

Question: For C=CCC[C@@H](CCCCC)OC(=O)/C=C/[C@@H](O)[C@H](O)C[C@H](O)CC=C, which inhibition is on record?
Answer: The inhibition was -9.1%.

Question: With O=C(O)C(F)(F)C(NCc1ccccc1)c1ccccc1 (stereo not drawn) as the molecule, how does the inhibition read?
Answer: The inhibition was 2.5%.

Question: For CCCCn1c(-c2cccc(C)c2)nc2cc3[nH]c(=O)c(C(C)C)nc3cc21, which inhibition is on record?
Answer: The inhibition was 7.2%.

Question: Which inhibition does the source give for COc1ccc2c(c1)c(=Cc1ccc(N(C)C)cc1)c1cc(-c3ccccc3)[n+](C)n12 here?
Answer: The inhibition was 95.4% (active).

Question: Which inhibition does the source give for Cc1ccc2nc(COc3ccc(N(C)S(=O)(=O)c4ccccc4)cc3)cc(=O)n2c1 here?
Answer: The inhibition was 2%.

Question: With COc1cccc(CN(C)CC(=O)NCc2ccccc2Cl)c1OC as the molecule, how does the inhibition read?
Answer: Its inhibition is -3.5%.

Question: With COc1cccc(CNc2nc(NCc3ccccc3OC)nc3ccsc23)c1 as the molecule, how does the inhibition read?
Answer: The inhibition was 73.8% (active).

Question: For Nc1cc(N)nc(SCc2ccc(Cl)cc2)n1, which inhibition is on record?
Answer: Its inhibition is 0.3%.

Question: Which inhibition does the source give for CCOC(=O)CN1CC23C=CC(O2)C(C(=O)Nc2ccc(F)cc2)C3C1=O (stereo not drawn) here?
Answer: The inhibition was 1.3%.

Question: Which inhibition does the source give for COCCc1nn2c(=O)cc(COC(=O)c3cc(OC)c(OC)c(OC)c3)nc2s1 here?
Answer: Its inhibition is -0.5%.

Question: Which inhibition does the source give for COc1ccccc1N1CCN(c2nc(C)cc(=O)[nH]2)CC1 here?
Answer: Its inhibition is 0.2%.

Question: With O=C(CN1C(=O)/C(=C\c2ccc(C(F)(F)F)cc2)Sc2ccccc21)NCc1ccco1 as the molecule, how does the inhibition read?
Answer: The inhibition was -0.7%.

Question: With Cc1cccc(-n2c(Cc3cc(=O)[nH]c(=O)[nH]3)nnc2SCC(=O)Nc2cccc(C(F)(F)F)c2)c1 as the molecule, how does the inhibition read?
Answer: Its inhibition is -9.1%.
